Inconclusive results are not listed. Entries that show only a call come without a potency. Active and inactive are the calls of the source. Calls follow the shape of the dose curve; as a rule, active = well fitted curve in the direction sought with a large enough effect; inconclusive = small, poorly fitted or top-dose-only effect, or another doubt; inactive = no such curve, though single readings can be large; an effect the other way counts as inactive or inconclusive.
Columns and labels:
[1] = S16 Schwann cell viability assay (CellTiter-Glo assay) (AID 624031);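 also: native untransfected S16 rat Schwann cells; cellular ATP luminescence as a viability measure; nearly all actives have a fitted effect of over 70% in size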
Outline: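 Following overnight culture in 10% FBS DMEM, parental S16 rat Schwann cells are dosed for 24 h at 37 °C. Viability is read as CellTiter-Glo luminescence and expressed as % activity relative to DMSO (0%) and no-cell wells.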

CP185 = experiment: qHTS profiling for inhibitors of Plasmodium falciparum proliferation (AID 504749); also: nearly all actives have a fitted effect of over 60% in size; also: potency is read from the fitted curve at half-maximal effect; details: P. falciparum in erythrocytes, SYBR Green DNA, 72 h; series mostly up to 28.7 µM
Outline: (§1)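 P. falciparum-infected erythrocytes (0.3% parasitemia, 2.5% hematocrit final) were exposed to compounds for 72 h at 37 C in 5% CO2, then lysed with SYBR Green buffer overnight at room temperature; parasite DNA fluorescence was normalized to artemisinin and DMSO controls.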

CP203 = experiment: as above; details: P. falciparum in erythrocytes, SYBR Green DNA, 72 h; series mostly up to 28.7 µM
Outline: as §1

CP211 = experiment: as above; details: P. falciparum in erythrocytes, SYBR Green DNA, 72 h; series mostly up to 28.7 µM
Outline: as §1

CP215 = experiment: as above; details: P. falciparum in erythrocytes, SYBR Green DNA, 72 h; series mostly up to 28.7 µM
Outline: as §1

CP238 = experiment: as above; details: P. falciparum in erythrocytes, SYBR Green DNA, 72 h; series mostly up to 28.7 µM
Outline: as §1

CP256 = experiment: as above; details: P. falciparum in erythrocytes, SYBR Green DNA, 72 h; series mostly up to 28.7 µM
Outline: as §1

CP266 = experiment: as above; details: P. falciparum in erythrocytes, SYBR Green DNA, 72 h; series mostly up to 28.7 µM
Outline: as §1

CP268 = experiment: as above; details: P. falciparum in erythrocytes, SYBR Green DNA, 72 h; series mostly up to 28.7 µM
Outline: as §1

CP286 = experiment: as above; details: P. falciparum in erythrocytes, SYBR Green DNA, 72 h; series mostly up to 28.7 µM
Outline: as §1

CP291 = experiment: as above; details: P. falciparum in erythrocytes, SYBR Green DNA, 72 h; series mostly up to 28.7 µM
Outline: as §1

CP297 = experiment: as above; details: P. falciparum in erythrocytes, SYBR Green DNA, 72 h; series mostly up to 28.7 µM
Outline: as §1

ECU = experiment: as above; details: P. falciparum in erythrocytes, SYBR Green DNA, 72 h; series mostly up to 28.7 µM
Outline: as §1

JCK = experiment: as above; details: P. falciparum in erythrocytes, SYBR Green DNA, 72 h; series mostly up to 28.7 µM
Outline: as §1

N140 = experiment: as above; details: P. falciparum in erythrocytes, SYBR Green DNA, 72 h; series mostly up to 28.7 µM
Outline: as §1

CP194 = experiment: as above; details: P. falciparum in erythrocytes, SYBR Green DNA, 72 h; series mostly up to 28.7 µM
Outline: as §1

DIV14 = experiment: as above; details: P. falciparum in erythrocytes, SYBR Green DNA, 72 h; series mostly up to 28.7 µM
Outline: as §1

DIV17 = experiment: as above; details: P. falciparum in erythrocytes, SYBR Green DNA, 72 h; series mostly up to 28.7 µM
Outline: as §1

HB3 = experiment: as above; details: P. falciparum in erythrocytes, SYBR Green DNA, 72 h; series mostly up to 28.7 µM
Outline: as §1

W2 = experiment: as above; details: P. falciparum in erythrocytes, SYBR Green DNA, 72 h; series mostly up to 28.7 µM
Outline: as §1

| SMILES | Potency [1] | Potency (CP185) | Potency (CP203) | Potency (CP211) | Potency (CP215) | Potency (CP238) | Potency (CP256) | Potency (CP266) | Potency (CP268) | Potency (CP286) | Potency (CP291) | Potency (CP297) | Potency (ECU) | Potency (JCK) | Potency (N140) | Potency (CP194) | Potency (DIV14) | Potency (DIV17) | Potency (HB3) | Potency (W2) |
| --- | --- | --- | --- | --- | --- | --- | --- | --- | --- | --- | --- | --- | --- | --- | --- | --- | --- | --- | --- | --- |
| CC1OC(OC2C(O)CC(OC3C(O)CC(OC4CCC5(C)C(CCC6C5CCC5(C)C(C7=CC(=O)OC7)CCC65O)C4)OC3C)OC2C)CC(O)C1O (stereo not given) | inactive | inactive | inactive | inactive | inactive | inactive | inactive | inactive | inactive | inactive | inactive | inactive | inactive | inactive | inactive |  |  |  |  |  |
| CC1CN(c2c(F)c(N)c3c(=O)c(C(=O)O)cn(C4CC4)c3c2F)CC(C)N1 (stereo not given) | inactive | inactive | inactive | inactive | inactive | inactive | inactive | inactive | inactive | inactive | inactive | inactive | inactive | inactive | inactive | inactive | inactive | inactive | inactive | inactive |
| CCOc1ccccc1O[C@@H](c1ccccc1)[C@@H]1CNCCO1 | inactive | inactive |  | inactive | inactive |  |  | inactive | inactive |  | inactive |  | 7.94 µM (active) |  |  |  | 1.69 µM (active) | 1.9 µM (active) | inactive | 2.69 µM (active) |
| C/C=C1/NN(CCCN2CCN(c3cccc(Cl)c3)CC2)C(=O)N1CCOc1ccccc1 | inactive | inactive |  | inactive | inactive | inactive | inactive | inactive | inactive | inactive |  |  | inactive | inactive | inactive | inactive |  |  | inactive | 5.36 µM (active) |
| CCC(=O)OC1C(N(C)C)CC(C)O[C@H]1O[C@H]1[C@H](C)[C@@H](O[C@H]2CC(OC)[C@@H](O)C(C)O2)[C@H](C)C(=O)O[C@@H](CC)[C@](C)(O)[C@@H](O)[C@H](C)C(=O)[C@@H](C)C[C@]1(C)O (stereo not given in full) | inactive |  | inactive | inactive |  | inactive |  | inactive | inactive |  | inactive |  |  | inactive |  | inactive | inactive |  | inactive | 6.75 µM (active) |
| C=CCN1CC(C(=O)N(CCCN(C)C)C(=O)NCC)CC2c3cccc4[nH]cc(c34)CC21 (stereo not given) |  | inactive |  | inactive | inactive | inactive |  | inactive | inactive | 12.6 µM (active) |  | inactive |  | inactive |  | inactive | 15.1 µM (active) | 13.5 µM (active) | inactive | 6.01 µM (active) |
| C=C1N[C@]2(C(=O)COC(C)=O)[C@@H](C[C@H]3[C@@H]4CCC5=CC(=O)C=C[C@]5(C)[C@H]4[C@@H](O)C[C@@]32C)O1 | inactive |  |  |  |  |  | inactive | inactive |  |  |  | inactive | inactive | inactive | inactive |  | inactive | inactive | inactive | 15.1 µM (active) |
| O=C(NC(CO)C(O)c1ccc([N+](=O)[O-])cc1)C(Cl)Cl (stereo not given) | inactive |  | inactive |  |  |  | 11.2 µM (active) |  |  |  | 3.01 µM (active) |  | inactive | inactive |  | inactive |  | inactive |  |  |
| C[C@@H]1CC2[C@@H]3C[C@H](F)C4=CC(=O)C(Cl)=C[C@]4(C)[C@@]3(F)[C@H](O)C[C@]2(C)[C@@]1(O)C(=O)CO (stereo not given in full) | inactive |  |  | inactive | inactive |  | inactive | inactive | inactive | inactive | inactive | inactive |  | inactive |  | inactive |  |  | inactive |  |
| CC[C@H]1OC(=O)[C@H](C)C(=O)[C@H](C)[C@@H](OC2O[C@H](C)C[C@H](N(C)C)[C@@H]2O)[C@@](C)(OC)C[C@@H](C)C(=O)[C@@H](C)C2N(CCCCn3cnc(-c4cccnc4)c3)C(=O)O[C@@]21C (stereo not given in full) | inactive | inactive | inactive | inactive | inactive | inactive | inactive | inactive | inactive | inactive | inactive |  | 10 µM (active) |  |  | inactive | 12 µM (active) | 13.5 µM (active) |  |  |
| C=C1CC[C@H](O)C/C1=C/C=C1\CCC[C@]2(C)[C@@H]([C@H](C)CCCC(C)(C)O)CC[C@@H]12 |  |  | inactive | inactive |  |  |  | inactive | inactive |  | inactive | 13.5 µM (active) | 12.6 µM (active) | inactive | 10 µM (active) | inactive |  | 15.1 µM (active) |  |  |
| Oc1cc2cc(CCN3CCN(c4nsc5ccccc45)CC3)c(Cl)cc2[nH]1 |  | inactive | inactive | inactive | inactive | inactive | inactive | inactive |  |  |  | inactive | inactive | inactive |  | inactive | 6.75 µM (active) |  |  |  |
| CCC1OC(=O)C[C@@H](O)[C@H](C)[C@@H](OC2OC(C)CC(N(C)C)C2O)[C@@H](CC=O)C[C@@H](C)C(=O)/C=C/[C@]2(C)OC2C1C (stereo not given in full) | inactive | 2 µM (active) |  |  |  |  | 2.24 µM (active) |  |  | 1.12 µM (active) |  | 2.13 µM (active) |  | inactive |  |  |  |  |  | 1.2 µM (active) |
| Cc1cncc(C(=O)O)[n+]1[O-] | inactive |  |  | inactive | inactive |  |  |  | inactive | inactive | inactive | inactive |  | inactive |  | inactive | inactive | inactive | inactive | inactive |
| C=C1CC[C@H](O)C/C1=C/C=C1\CCC[C@]2(C)[C@@H]([C@H](C)CC[C@@H](O)C(C)(C)O)CC[C@@H]12 | inactive |  | inactive | inactive | inactive |  |  | inactive | inactive | inactive |  |  | 10 µM (active) |  | 8.91 µM (active) |  | 13.5 µM (active) | 13.5 µM (active) |  | 12 µM (active) |
| C=C1CCC(O)C/C1=C/C=C1\CCC[C@]2(C)[C@@H]([C@H](C)/C=C/[C@H](C)C(C)C)CC[C@@H]12 (stereo not given in full) | inactive |  | inactive | inactive | inactive | inactive |  | inactive | inactive | inactive | inactive | inactive |  | 0.708 µM (active) |  | inactive | inactive | inactive |  |  |
| CC1=C(/C=C/C(C)=C\C=C\C(C)=C\C=C\C=C(C)\C=C\C=C(C)\C=C\C2=C(C)C[C@@H](O)CC2(C)C)C(C)(C)C[C@H](O)C1 | inactive | inactive | inactive | inactive | inactive | inactive | inactive |  | inactive | 11.2 µM (active) | inactive |  | 14.1 µM (active) |  | 7.08 µM (active) | inactive | 12 µM (active) | 13.5 µM (active) | 10 µM (active) | 8.49 µM (active) |
| CCN(CC)CCOCCOC(=O)C(CC)(CC)c1ccccc1 (tested in a mixture with another compound) | inactive |  | 4.26 µM (active) |  |  |  | 5.62 µM (active) |  |  |  |  |  | inactive | inactive |  |  | 1.9 µM (active) | 1.51 µM (active) |  | 0.849 µM (active) |
| COC(=O)C1[C@@H](OC)C(OC(=O)COc2ccc(OC)cc2)C[C@@H]2CN3CCc4c([nH]c5cc(OC)ccc45)[C@H]3C[C@H]12 (stereo not given in full) | inactive |  | inactive | inactive | inactive |  |  | inactive |  | 11.2 µM (active) |  | inactive |  | inactive | 11.2 µM (active) |  | 7.57 µM (active) | 6.75 µM (active) | 12.6 µM (active) | 8.49 µM (active) |
| Cc1cc(O)c2c(c1)OC1(C)CCC3C(C)(C)CCCC34COC2C14 (stereo not given) |  |  |  |  |  | inactive | inactive |  |  | inactive | inactive |  |  |  | 12.6 µM (active) |  | 8.49 µM (active) | 15.1 µM (active) |  | 8.49 µM (active) |
| O=C(O)c1ccccc1-c1c2ccc(=O)cc-2oc2cc(O)ccc12 | inactive |  | inactive |  | inactive |  |  | inactive |  | inactive | inactive |  |  |  |  |  |  |  |  |  |
| C=C1CC2C3C=C(C)C4=CC(=O)CCC4(C)C3CCC2(C)[C@@]1(OC(C)=O)C(C)=O (stereo not given in full) |  | inactive |  |  |  | inactive |  |  |  |  |  |  | inactive | inactive | inactive |  |  |  |  |  |

Reference: PubChem BioAssay (NCATS)
